By inhibition is commonly meant the change of the read-out against control, counted positive when it falls.

Each structure is given as a SMILES string. The campaign covered roughly 190,000 compounds. About 810 (0.43%) were called active. This excerpt belongs to a sample that is enriched for actives. Values without a mark were called inactive. No stated cut-off is given here; in the data, active means inhibition above about 50%; inactive means the rest.

Results on 100 molecules are retold here after PubChem BioAssay AID1209 (Sanford-Burnham Center for Chemical Genomics, 2008).

This assay deals with Mannose-6-phosphate isomerase (Homo sapiens) (UniProt P34949). In words: MPI enzyme activity inhibition – biochemical, fluorescence intensity, coupled assay, primary screen (AID 1209).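 Further: plate controls were DMSO vehicle for no effect and wells lacking substrate for full effect.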 The settings on record: purified PMI enzyme, at 20 µM, active compounds read high.
Mannose-6-phosphate isomerase (Homo sapiens), sequence (P34949 whole entry, looked up): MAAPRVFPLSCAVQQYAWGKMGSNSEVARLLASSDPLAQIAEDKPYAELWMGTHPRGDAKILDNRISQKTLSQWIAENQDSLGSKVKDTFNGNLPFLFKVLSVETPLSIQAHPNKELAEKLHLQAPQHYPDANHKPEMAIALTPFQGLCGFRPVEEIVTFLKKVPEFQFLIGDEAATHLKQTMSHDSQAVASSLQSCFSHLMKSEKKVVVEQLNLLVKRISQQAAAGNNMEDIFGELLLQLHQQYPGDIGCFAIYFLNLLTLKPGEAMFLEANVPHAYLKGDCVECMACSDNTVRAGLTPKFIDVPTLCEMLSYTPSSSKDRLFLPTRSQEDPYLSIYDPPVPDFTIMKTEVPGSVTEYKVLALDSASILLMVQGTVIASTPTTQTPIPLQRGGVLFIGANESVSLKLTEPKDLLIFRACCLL
On to `CCOc1ccc(Br)cc1S(=O)(=O)Nc1ccc(N2CCOCC2)cc1`, for which the inhibition is 12%.
Regarding `CCOC(=O)c1c(-c2ccc(C)cc2)cn2ccccc12`, the inhibition was -10.2%.
With `CCC(CC)=C(C#N)C(=O)NC1CCCCC1` the figure was -12.5%; with `CCn1c(SCC(=O)c2ccc(CNC(C)=O)o2)nnc1-c1cccs1`, -9%.
The result for `COc1cc(O)c(NC(C)=O)c2nonc12` reads 64.6% (active); that for `COC(=O)c1ccc(-c2nc(O)c3cnccn23)cc1`, -13.6%.
As for `Cc1ccc2c(c1)sc[n+]2Cc1ccccc1`, the inhibition is -11.9%.
With `CCOC(=O)c1c(-c2ccc(C)s2)csc1NC(=O)c1cccs1`, the inhibition was 1.1%.
On to `CC1=NC(C(F)(F)F)(C(F)(F)F)C2=C(CC(C)(C)CC2=O)N1Cc1ccco1`, for which the inhibition was 6%.
Regarding `Clc1ccc2[nH]c3c(c2c1)CCc1cn[nH]c1-3`, the inhibition is 12.6%.
With `COc1ccccc1N1CCN(Cc2ccc(O)c3ncccc23)CC1`, the inhibition was 55.7% (active).
On to `CCN(CC)S(=O)(=O)c1ccc(C(=O)NCc2n[nH]c(=S)n2Cc2ccccc2)cc1`, for which the inhibition is 10.2%.
Consider `Cc1ccc(NC(=O)N(CCCN2CCOCC2)Cc2cccnc2)cc1C`, for which the inhibition is -1.1%.
In the case of `O=C(/C=C/c1ccc(S(=O)(=O)NCc2ccco2)cc1)NCc1cccc(Cl)c1`, the inhibition is 0.4%.
With `Cn1c(=O)n(C)c2cc(S(=O)(=O)Nc3cc(Cl)ccc3O)ccc21` the figure was 9.8%.
With `N=c1sccn1CC(=O)NCc1ccc(Cl)cc1Cl` the figure was -8.6%; with `C1=C(c2ccc(-c3ccccc3)cc2)Nc2ncnn2C1c1ccco1` (stereo not given), 52.3% (active); with `CCN=c1scc(-c2ccco2)n1/N=C/c1ccc(O)cc1`, -4.3%.
Take `COc1nc(N2CCCCCC2)nc(N2CCCCCC2)n1`: the inhibition was 2.3%.
`CC1CCCN(Cc2c(O)ccc3c(=O)c(-c4nc5ccccc5s4)c(N)oc23)C1` (stereo not given): the inhibition is 6.9%.
Consider `COc1ccc(/C=C2\CC/C(=C\c3ccc(OC)c(OC)c3)C2=O)cc1OC`, for which the inhibition was 25.9%.
In the case of `O=c1c2ccccc2sn1-c1nccs1`, the inhibition was 107% (active).
With `Cc1ccc(NCCC(=O)c2cccc([N+](=O)[O-])c2)c(C)c1` the figure was 55.7% (active); with `COc1cccc(-n2c(SCC(N)=O)nc3ccccc3c2=O)c1`, 2.2%.
With `Cc1c(C(=O)N2CCN(c3ccc(C(F)(F)F)cn3)CC2)oc2ccccc12` the figure was 13.3%; with `N#C/C(=C\c1cccc(NC(=O)c2ccccc2Cl)c1)C(=O)NCCc1ccccc1`, 10.1%; with `CCCCn1cnc(C(=O)OCC)c1N`, -3.8%.
With `CNCCOc1ccccc1C(C)(C)C` the figure was 5.9%; with `O=[N+]([O-])c1ccc2c(c1)[nH]c(=S)n2-c1ccccc1`, 58.6% (active).
As to `COc1ccc(-c2c(C)n([O-])c3c([n+]2=O)CCC3)cc1OC`, the inhibition is 8%.
The result for `CC1(C)CC(=O)c2c(oc3cc(O)c(O)cc23)C1` reads 47.6%; that for `CCN1CCN(C(=O)c2oc(=O)c3ccccc3c2-c2ccc(C)cc2)CC1`, -1.6%.
As for `COC(=O)c1c(C(=O)OC)c2cc(C(=O)c3ccccc3)ccn2c1Cl`, the inhibition is -15.3%.
The result for `CN1/C(=C/c2cc[n+](C)c3ccccc23)C=Cc2ccccc21` reads 70.7% (active).
The result for `COC(=O)c1ccc(NC(=S)NCCCN2CCCC2=O)cc1` reads -0.7%; that for `COc1cc2cc(CN(CCc3cccc(C)c3)C(=S)NCCCN3CCOCC3)c(=O)[nH]c2cc1OC`, 10.1%; that for `O=c1c2ccccc2c2ccccc2c(=O)n1-c1ccccc1`, 3.9%.
In the case of `CNC(=O)NCC12CC3CC(CC(C3)C1)C2`, the inhibition is 0%.
The result for `COc1ccccc1CNc1ccc(N2CCCCC2)cc1` reads 67.3% (active); that for `CN(C(=S)Nc1ccc(SC(F)F)cc1)c1ccc(O)cc1`, 77.2% (active).
The result for `Cc1ccc(N2C(=O)C3Sc4[nH]c(=O)sc4C(c4ccccc4)C3C2=O)cc1` (stereo not given) reads 11.4%; that for `COc1ccc(-c2oc(NC(=O)CSc3nncn3C)c(C#N)c2-c2ccc(OC)cc2)cc1`, 7.6%.
With `Cc1nc(SCC(=O)c2ccccc2)n[nH]1`, the inhibition is 65.9% (active).
In the case of `CC(=O)Nc1ccc(S(=O)(=O)N2CC3(C)CC2CC(C)(C)C3)cc1` (stereo not given), the inhibition is 12.4%.
`O=C(CCc1ccc(Oc2cc([N+](=O)[O-])cc([N+](=O)[O-])c2)cc1)N1CCCCCC1`: the inhibition is 5.7%.
For `Nn1c(COc2ccc(Cl)cc2)n[nH]c1=S`, the inhibition is 12%.
In the case of `CC12c3ccccc3C(c3ccccc31)C1C(=O)N(Cc3cccnc3)C(=O)[C@H]12` (stereo not given in full), the inhibition is 4.1%.
Consider `Cc1ccc(C)n1-c1cc(S(=O)(=O)N2CCOCC2)ccc1N1CCCC1`, for which the inhibition was 9.8%.
For `CCOC(=O)N1CCN(C(=O)C2CCN(S(=O)(=O)N(CC)CC)CC2)CC1`, the inhibition is -12%.
As for `Cc1cn(C2OC(COC(=O)c3ccccc3)C(OC(=O)c3ccccc3)C2OC(=O)c2ccccc2)c(=O)[nH]c1=O` (stereo not given), the inhibition was 3.7%.
Turning to `CN1CCc2ccccc2C1C1CCNCC1` (stereo not given), the inhibition was -2.5%.
Take `CCN(CC)c1ccc(NC(=O)c2ccc(=O)[nH]c2)cc1S(=O)(=O)Nc1ccccc1OC`: the inhibition was 61.7% (active).
As for `CCC(NC(C)C)C(O)c1ccc(O)c(O)c1` (stereo not given), the inhibition is 57.9% (active).
Consider `Cc1ccc(-n2c(O)c(C=NC3CCS(=O)(=O)C3)c3ccccc3c2=O)cc1` (stereo not given), for which the inhibition is 5.7%.
In the case of `CC(C)[C@H](NC(=O)c1ccccc1)C(=O)OCC(=O)N1CC(=O)Nc2ccccc21`, the inhibition was 14.2%.
As to `COc1ccc(OC)c(NC(=O)CCNS(=O)(=O)c2cccs2)c1`, the inhibition is 0.3%.
Consider `O=C(Nc1nccs1)NC1CCCCC1`, for which the inhibition is -3%.
Turning to `Cc1ccc(C)c(C(=O)COC(=O)c2cc(Cl)nc3ccccc23)c1`, the inhibition was 12.6%.
Consider `O=C(Nc1nc2ccccc2[nH]1)C1CCCC1`, for which the inhibition is 4.1%.
As for `COc1cc(C(c2sc3nc(C)nn3c2O)N2CCc3ccccc3C2)cc(OC)c1OC` (stereo not given), the inhibition is 11.5%.
With `COc1ccccc1NC(=O)N(Cc1cccs1)Cc1cc2cc3c(cc2[nH]c1=O)OCO3`, the inhibition was 9.9%.
Turning to `CCN(CC)S(=O)(=O)c1cccc(C(=O)N/N=C/c2cc(OC)c(O)c(OC)c2)c1`, the inhibition is 19.2%.
In the case of `CN1CCc2cc3c(c4c2[C@H]1[C@H](O)c1ccccc1-4)OCO3`, the inhibition was 15.6%.
As to `CC(C)(C)c1ccc(S(=O)(=O)O/N=C2/CCCCC2c2ccc([N+](=O)[O-])cc2[N+](=O)[O-])cc1` (stereo not given), the inhibition is 7.7%.
Take `Fc1cccc(Cl)c1CNc1ccc(N2CCCC2)cc1`: the inhibition was 87.2% (active).
Take `CCCC(c1c(C)n(C)n(-c2ccccc2)c1=O)c1c(C)n(C)n(-c2ccccc2)c1=O`: the inhibition is 3.4%.
In the case of `CCN(CC)CCn1c(=N)n(CC(O)c2ccc(OC)c(OC)c2)c2ccccc21` (stereo not given), the inhibition is -0.3%.
The result for `O=C(C1CCN(S(=O)(=O)c2cccc3nsnc23)CC1)N1CCn2c1nc1ccccc12` reads 8.5%; that for `Fc1ccc2nc(N3CCCC3)sc2c1`, 8.5%.
With `COc1ccc(NC(=O)N2CCCC2C(=O)Nc2ccc(C)cc2)cc1` (stereo not given), the inhibition was 1.2%.
Consider `CCSC1=NC2(CCCCC2)Nc2sc3c(c21)CCCC3`, for which the inhibition is -35%.
With `COc1ccc(C(c2sc3nc(C)nn3c2O)N2CCc3ccccc3C2)cc1` (stereo not given) the figure was 72.5% (active).
On to `COc1cccc(NC(=O)c2cc(-c3cccnc3)nc3c(Cl)cccc23)c1`, for which the inhibition is 1.6%.
The result for `O=C(c1ccco1)N1CCn2c1nc1ccccc12` reads -7.1%; that for `CN(C)/C=N/c1ncc(C(=O)c2ccc(Cl)cc2)s1`, 0.8%.
`Nc1cc2nsnc2cc1Br`: the inhibition was 61% (active).
The result for `N#CC(=C1CCCC1)c1nc(-c2cc3ccccc3oc2=O)cs1` reads 1.4%.
For `Nc1ccc2c(c1)OC1(CCCCC1)O2`, the inhibition was 55.6% (active).
`O=C(O)c1cc(NCc2c(F)cccc2Cl)ccc1N1CCOCC1`: the inhibition is 4.6%.
For `CCN1/C(=N\N)c2cccc3cccc1c23`, the inhibition is -48%.
For the molecule `CN(C)C=Nc1c(Br)cc(Br)c2nonc12`, the inhibition was 70.8% (active).
For the molecule `O=C(NC1CCCC1)c1sc(=S)n2c1[nH]c(=O)c1ccccc12`, the inhibition is -4.7%.
As for `Cc1cc(C)nc(N2CCCC(C(=O)Nc3nc4ccc(S(C)(=O)=O)cc4s3)C2)n1` (stereo not given), the inhibition is 51.4% (active).
For `COc1ccc(OC)c(-c2oc3ccccc3c(=O)c2O)c1`, the inhibition was -5.6%.
As for `Cn1cccc1C(=O)NC(=O)COC(=O)c1ccccc1O`, the inhibition is 9.4%.
For `CN1CCC(N(C)C(=O)/C=C/c2cn(-c3ccccc3)nc2-c2cccs2)CC1`, the inhibition was -5.9%.
Turning to `O=C(CN1CCN(c2ccc(F)cc2)CC1)Nc1ccc(-n2cnnn2)cc1`, the inhibition was 3.3%.
With `COC(=O)C1=C(C)NC(C)=C([N+](=O)[O-])C1c1ccccc1C(F)(F)F` (stereo not given) the figure was -1.2%; with `COc1cc(/C=N/Nc2ccc([N+](=O)[O-])cc2S(=O)(=O)N2CCOCC2)cc(OC)c1OC`, -6.8%; with `COc1ccc(S(=O)(=O)NCC(=O)N(CC(=O)NC(C)(C)C)Cc2cccs2)cc1`, 110% (active).
`COc1ccc(CCN2CC(C#N)=C3c4cc(OC)c(OC)cc4CCN3C2)cc1OC`: the inhibition is 18.8%.
For `O=C(CCS(=O)(=O)c1ccc(Cl)cc1)OCC(=O)N1CCCCC1`, the inhibition was 9.3%.
Take `Cc1ccc(Cl)cc1NC(=O)N[C@@H](C)C(=O)O`: the inhibition was -0.2%.
The result for `CCC(=O)NC(=S)Nc1ccc(NC(=O)COc2ccccc2)cc1` reads 10.1%; that for `O=C(Nc1ccccc1Cl)N1CCN(C/C=C/c2ccccc2)CC1`, -2%; that for `Cc1ccc(-n2nnnc2SCC(=O)N2CCc3ccccc3C2)cc1`, -23.5%.
Take `Cc1ccc(C(c2nnnn2C(C)(C)C)N2CCC(C)CC2)cc1` (stereo not given): the inhibition is -7.6%.
In the case of `CCN(CC)c1ccc(C=Nc2ccccc2C)c(O)c1`, the inhibition is 27.1%.
In the case of `CC(=O)c1[nH]c(C)c(C(C)=O)c1C`, the inhibition is 11%.
As for `CCCN(CC1CC1)c1nc(N)c2c(N)nc(OC)cc2c1C#N`, the inhibition was 47.8%.
